target: AgAbp1; experiment: SPOT peptide array binding signal intensity (averaged, normalized) (arbitrary units (background-subtracted, floor 0; scale differs between SH3 domains)); higher = stronger binding of the SH3 domain to the peptide
In short: (§1)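 GST-SH3 fusions from four yeast species, purified on glutathione Sepharose, were incubated at 10 μg/ml overnight at 4°C on membranes of synthetic 15-mer peptides in which cysteines were replaced with serines. Binding signal is the normalized, background-subtracted spot intensity averaged over replicates, in domain-specific arbitrary units.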

Row | Binder | SPOT peptide array binding signal intensity
1 | NPTKSPPPPPSPSTM | ≤ 0

target: AgBbc1; experiment: as above
In short: as §1

Row | Binder | SPOT peptide array binding signal intensity
2 | NPTKSPPPPPSPSTM | ≤ 0

target: AgBem1-D1; experiment: as above
In short: as §1

Row | Binder | SPOT peptide array binding signal intensity
3 | NPTKSPPPPPSPSTM | 26

target: AgBzz1-D1; experiment: as above
In short: as §1

Row | Binder | SPOT peptide array binding signal intensity
4 | NPTKSPPPPPSPSTM | 126

target: AgBzz1-D2; experiment: as above
In short: as §1

Row | Binder | SPOT peptide array binding signal intensity
5 | NPTKSPPPPPSPSTM | 63.5

target: AgCyk3; experiment: as above
In short: as §1

Row | Binder | SPOT peptide array binding signal intensity
6 | NPTKSPPPPPSPSTM | ≤ 0

target: AgFus1; experiment: as above
In short: as §1

Row | Binder | SPOT peptide array binding signal intensity
7 | NPTKSPPPPPSPSTM | ≤ 0

target: AgHof1; experiment: as above
In short: as §1

Row | Binder | SPOT peptide array binding signal intensity
8 | NPTKSPPPPPSPSTM | 7

target: AgHse1; experiment: as above
In short: as §1

Row | Binder | SPOT peptide array binding signal intensity
9 | NPTKSPPPPPSPSTM | 16

target: AgLsb1; experiment: as above
In short: as §1

Row | Binder | SPOT peptide array binding signal intensity
10 | NPTKSPPPPPSPSTM | 1.25

target: AgLsb4; experiment: as above
In short: as §1

Row | Binder | SPOT peptide array binding signal intensity
11 | NPTKSPPPPPSPSTM | ≤ 0

target: AgMyo5; experiment: as above
In short: as §1

Row | Binder | SPOT peptide array binding signal intensity
12 | NPTKSPPPPPSPSTM | 232

target: AgNbp2; experiment: as above
In short: as §1

Row | Binder | SPOT peptide array binding signal intensity
13 | NPTKSPPPPPSPSTM | ≤ 0

target: AgRvs167; experiment: as above
In short: as §1

Row | Binder | SPOT peptide array binding signal intensity
14 | NPTKSPPPPPSPSTM | ≤ 0

target: AgSho1; experiment: as above
In short: as §1

Row | Binder | SPOT peptide array binding signal intensity
15 | NPTKSPPPPPSPSTM | ≤ 0

target: AgSla1-D1-D2; experiment: as above
In short: as §1

Row | Binder | SPOT peptide array binding signal intensity
16 | NPTKSPPPPPSPSTM | ≤ 0

target: AgSla1-D3; experiment: as above
In short: as §1

Row | Binder | SPOT peptide array binding signal intensity
17 | NPTKSPPPPPSPSTM | 128

target: CaAbp1-D1; experiment: as above
In short: as §1

Row | Binder | SPOT peptide array binding signal intensity
18 | NPTKSPPPPPSPSTM | 7

target: CaAbp1-D2; experiment: as above
In short: as §1

Row | Binder | SPOT peptide array binding signal intensity
19 | NPTKSPPPPPSPSTM | ≤ 0

target: CaBbc1; experiment: as above
In short: as §1

Row | Binder | SPOT peptide array binding signal intensity
20 | NPTKSPPPPPSPSTM | ≤ 0

target: CaBem1-D1; experiment: as above
In short: as §1

Row | Binder | SPOT peptide array binding signal intensity
21 | NPTKSPPPPPSPSTM | 5

target: CaBzz1-D1; experiment: as above
In short: as §1

Row | Binder | SPOT peptide array binding signal intensity
22 | NPTKSPPPPPSPSTM | 3240

target: CaBzz1-D2; experiment: as above
In short: as §1

Row | Binder | SPOT peptide array binding signal intensity
23 | NPTKSPPPPPSPSTM | 1620

target: CaCyk3; experiment: as above
In short: as §1

Row | Binder | SPOT peptide array binding signal intensity
24 | NPTKSPPPPPSPSTM | 7.5

target: CaFus1; experiment: as above
In short: as §1

Row | Binder | SPOT peptide array binding signal intensity
25 | NPTKSPPPPPSPSTM | 60

target: CaHof1; experiment: as above
In short: as §1

Row | Binder | SPOT peptide array binding signal intensity
26 | NPTKSPPPPPSPSTM | ≤ 0

target: CaHse1; experiment: as above
In short: as §1

Row | Binder | SPOT peptide array binding signal intensity
27 | NPTKSPPPPPSPSTM | 4

target: CaLsb1; experiment: as above
In short: as §1

Row | Binder | SPOT peptide array binding signal intensity
28 | NPTKSPPPPPSPSTM | 0.5

target: CaLsb4; experiment: as above
In short: as §1

Row | Binder | SPOT peptide array binding signal intensity
29 | NPTKSPPPPPSPSTM | ≤ 0

target: CaMyo5; experiment: as above
In short: as §1

Row | Binder | SPOT peptide array binding signal intensity
30 | NPTKSPPPPPSPSTM | 48

From the supplement of paper PMC4466140
